Bioassay records (PubChem BioAssay)
Shown are actives, neighbours in structure and some others; about 0.95% of the full set was active somewhere.
Tb PYK inh: qHTS of Trypanosoma Brucei Inhibitors | pyruvate kinase (Trypanosoma brucei), Q57TT1 | TbPYK enzyme, Kinase-Glo Plus ATP luminescence, 45 min | Potency, µM (titrated, usually from 76.8 µM), for inactives: top-dose activity, negative = inhibition, usual class: inhibitors | actives 0.12% (n = 410,000); further: nearly all actives have a fitted effect of over 50% in size
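Assay buffer: 50 mM TEA pH 7.2, 100 mM KCl, 10 mM MgCl2, 0.05% BSA, 0.01% Tween-20. Pyruvate kinase from T. brucei plus substrate met compound, then ADP (130 uM final). Luminescence was read post 45 min RT.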
LmPK inhibitor: qHTS Assay for Inhibitors of Leishmania Mexicana Pyruvate Kinase (LmPK) | Q27686 | purified LmPK, Kinase-Glo ATP luminescence, 1 h | Potency, µM (highest dose often 57.5 µM), for inactives: at the top dose activity change, negative = inhibition, usual class: inhibitors | actives 0.37% (n = 290,000) | AID 1721, 2009
Target sequence (Q27686 whole entry, looked up): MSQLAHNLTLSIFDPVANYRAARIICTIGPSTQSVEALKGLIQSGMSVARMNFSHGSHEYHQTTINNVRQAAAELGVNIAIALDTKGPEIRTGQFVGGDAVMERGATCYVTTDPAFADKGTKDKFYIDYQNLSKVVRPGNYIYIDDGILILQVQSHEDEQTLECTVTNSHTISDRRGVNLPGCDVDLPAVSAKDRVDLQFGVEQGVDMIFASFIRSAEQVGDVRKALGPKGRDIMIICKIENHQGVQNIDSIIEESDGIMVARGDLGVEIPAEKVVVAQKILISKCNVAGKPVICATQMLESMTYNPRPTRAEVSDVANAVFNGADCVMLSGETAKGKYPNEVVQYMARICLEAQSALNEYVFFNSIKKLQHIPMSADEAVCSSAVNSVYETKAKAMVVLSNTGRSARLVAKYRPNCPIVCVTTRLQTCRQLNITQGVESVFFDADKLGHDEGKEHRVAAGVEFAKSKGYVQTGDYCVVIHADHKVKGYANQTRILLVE
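Screened at intermediate enzyme activity to detect both inhibitors and activators: LmPK at 0.1 nM, with a 0.5 nM enzyme column as activation reference. PEP 0.5 mM, ADP 0.1 mM; ATP detected by luminescence after 1 h.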
RE007 growth inh: qHTS Assay for Inhibitors of the HIV-1 protein Vpr; AID 651644, 2012; Potency, µM (highest dose often 92.2 µM), inactives show at the top dose activity change, negative = less growth, hits mostly inhibitors; actives 0.21% (n = 360,000); S. pombe RE007 Vpr strain, BacTiter-Glo ATP luminescence, 24 h; active means well fitted falling curve with a large enough effect; inconclusive means small, poorly fitted or top-dose-only effect; inactive means no such curve, though single readings can be large or run the other way; further: nearly all actives have a fitted effect of over 50% in size
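Fission yeast strain RE007, carrying one chromosomally integrated HIV-1 vpr copy, was seeded at OD 0.01 in PMG+AL medium with 23 nL pinned compound. After 24 h at 30 °C and 99% humidity, viability was read by BacTiter-Glo luminescence.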
FBPA Giardia inh: qHTS Assay for Inhibitors of Fructose-1,6-bisphosphate Aldolase from Giardia Lamblia; purified Giardia FBPA; Potency, µM (series often up to 59.6 µM), for the others: at the highest dose activity, negative = inhibition, usual class: inhibitors; actives 0.71% (n = 290,000); further: nearly all actives have a fitted effect of over 55% in size
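40 nM FBPA preincubated 10 min at RT with compound (up to 57.5 uM final), then substrate plus GAPDH/TPI/NAD/arsenate coupling and diaphorase/resazurin added. Fluorescence read after 20 min at RT, 525/598 nm.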
Numbers without * were called inactive; ? = inconclusive; . = no result shown; [ ] = remark or other dose. Unless noted, the call rests on the fitted dose curve; in most records, active means well fitted curve in the direction sought with a large enough effect; inconclusive means small, poorly fitted or top-dose-only effect, or another doubt; inactive means no such curve, though single readings can be large; an effect the other way counts as inactive or inconclusive. On the % scale 0 is the no-effect control and ±100 the full control effect; potency means the concentration at half of the fitted maximal effect.

SMILES | Tb PYK inh | LmPK inhibitor | RE007 growth inh | FBPA Giardia inh
COc1cccc(N2CCN(C3CC(=O)N(c4ccc(Cl)c(Cl)c4)C3=O)CC2)c1 (stereo unspecified) | 1.1% | -3.7% | 35.5µM* | -5.5%
COc1ccc(CNC(=O)CCS(=O)(=O)c2cc(Br)cc3c2N(C(C)=O)C(C)C3)cc1 (stereo unspecified) | -5.0% | . | . | .
O=C1NC[C@H](CCCCN2C[C@H](Cc3ccccc3)N(CCc3ccc(O)cc3)C(=O)C2=O)N(CC2CCCCC2)C1=O | -3.1% | . | 5.3% | .
O=C(NCc1ccccc1)c1ncn[nH]1 | 0.7% | 1.7% | -4.0% | -10.2%
Cc1ccc(-c2nc3ccccc3[nH]2)s1 | ? | 15.8µM* | 20µM* | ?
CCCCCCN1C=CC(=C2C(=O)c3ccccc3C2=O)C=C1 | -2.0% | ? | -13.6% | -12.8%
CCCCCCOc1ccc(/C(C)=N/NC2=NCCN2)cc1 | 10.1% | -5.2% | 35.5µM* | ?
Cc1ccc(NC(=O)c2ncoc2-c2ccco2)cc1Cl | -10.3% | . | . | .
NCCNc1ccc(C(=O)N2c3ccccc3Sc3ccccc32)cc1[N+](=O)[O-] | -2.3% | 2.5% | 12.7% | 3.6%
CCOC(=O)N1CCN(CCC(=O)c2ccc(Cl)cc2)CC1 | -8.0% | -1.5% | 31.6µM* | -17.6%
O=C(Nc1nccs1)c1cc2c(s1)CCCCC2 | -22.0% | 14.1µM* | 31.6µM* | -11.8%
CCOC(=O)N1CCN(CCC(=O)c2ccc(Br)cc2)CC1 | 0.9% | -2.8% | 35.5µM* | -25.9%
COc1cc(C(=O)ON=C2C3CC4CC(C3)CC2C4)cc(OC)c1OC | -11.7% | 7.0% | -13.3% | 7.6%
COc1cc(N2C(=O)C=CC2=O)c(OC)cc1Cl | ? | 14.1µM* | 39.8µM* | ?
CC(C)(C)c1ccc(C(=O)N/N=C/c2ccccn2)cc1 | -17.7% | 0.0% | ? | -1.7%
CCN1CCN(C(=S)c2ccc(Cl)cc2)CC1 | ? | -1.2% | -4.1% | 3.97µM*
CC(c1ccc(F)cc1)n1c(-c2cccs2)n[nH]c1=S (stereo unspecified) | 7.08µM* | ? | -2.6% | -6.6%
CCCCn1nnnc1C(c1cc2ccccc2o1)N1CCN(C(=O)OCC)CC1 (stereo unspecified) | -6.4% | . | 6.4% | .
O=c1cc(-c2ccccc2)oc2cc(O)c(O)c(O)c12 | ? | . | -6.8% | 9.98µM*
COc1cccc(/C=N/Nc2nnc(C)n2N)c1OCc1ccccc1Cl | 0.2% | 4.3% | -16.1% | 5.1%
CN(C)CCC(=O)c1ccc2c(c1)OCO2 | -11.7% | 0.7% | 11.2µM* | -2.4%
CC(C)n1c(-c2ccc(C(C)(C)C)cc2)n[nH]c1=S | ? | 8.91µM* | -6.7% | -0.6%
Cc1ccc2nc(NCc3ccccc3Cl)c3nnnn3c2c1 | 1.5% | . | . | .
COc1ccccc1CNC(=O)[C@H](NC(=O)C1CCN(C(=O)[C@@H](N)CCSC)CC1)C(C)C | 5.9% | 5.6% | -3.3% | -29.3%
Cc1cc(C)c(NC(=O)/C=C\C(=O)O)c([N+](=O)[O-])c1 | -13.1% | 1.6% | 31.6µM* | 13.8%
SMILES | Tb PYK inh | LmPK inhibitor | RE007 growth inh | FBPA Giardia inh
Cc1ccc(S(=O)(=O)C=CS(=O)(=O)c2ccc(C)cc2)cc1 | ? | . | 1.41µM* | .
Oc1ccc(/C=N/Nc2nccnc2Cl)c(O)c1 | ? | 12.6µM* | -17.5% | -4.1%
COc1ccc(C(=O)Nc2cc(C(=O)c3ccccc3)c(C)oc2=O)cc1 | -24.3% | 2.6% | 11.2µM* | -16.4%
O=C(Nc1ccccc1C(=O)N/N=C/c1ccncc1)c1ccccc1 | ? | 25.1µM* | 8.91µM* | -1.0%
COc1ccc(C(=O)Oc2ccc[nH]c2=O)cc1 | -1.8% | -12.0% | . | -2.9%
CNC(=S)NCCCCc1cnc[nH]1 | . | . | . | 11.2µM*
O=c1c2ccccc2cnn1Cc1n[nH]c(=S)n1-c1cc(Cl)cc(Cl)c1 | 6.31µM* | -25.2% | 1.6% | 15.6%
Cc1cccc(NC(=O)c2cc3ccccc3o2)c1 | -10.0% | 14.1µM* | -29.9% | ?
Cc1ccc(NC(=O)/C=C\C(=O)O)c([N+](=O)[O-])c1 | 3.2% | -1.4% | -15.9% | 6.2%
C=CCn1c(-c2csc3c2CCC(C)C3)n[nH]c1=S (stereo unspecified) | ? | ? | 2.1% | 5.9%
COc1cc(C(=O)O/N=C2/C=CC(=O)C(C)=C2C)cc(OC)c1OC | -0.4% | -0.2% | 4.7% | 3.97µM*
COc1ccc(NC(=S)N(CCN(C)C)C(C)c2ccco2)cc1Cl (stereo unspecified) | -22.5% | -2.4% | . | -5.8%
O=C(C1CCN(C2CC(=O)N(c3cccc(Cl)c3)C2=O)CC1)N1CCCCCC1 (stereo unspecified) | -21.1% | 9.6% | 7.08µM* | -1.2%
Cc1sc2ncn(CC(=O)N(C)c3cccc(C(F)(F)F)c3)c(=O)c2c1S(=O)(=O)N1CCN(c2ncccn2)CC1 | -8.7% | . | . | .
CO[C@H]1/C=C\C=C(\C)C(=O)NC2=CC(=O)C(NCCN(C)C)=C(C[C@@H](C)C[C@H](OC)[C@H](O)[C@@H](C)/C=C(/C)[C@@H]1OC(N)=O)C2=O | 3.6% | . | . | .
CCCCn1c(-c2csc3c2CCCC3)n[nH]c1=S | ? | 12.6µM* | 2.5% | 0.8%
O=c1c2ccccc2sn1-c1cc(S(=O)(=O)N2CCOCC2)ccc1N1CCOCC1 | 4.47µM* | -4.7% | 0.9% | ?
O=C(Nc1cc2ccccc2oc1=O)c1ccccc1 | -16.0% | 4.47µM* | -4.3% | 6.2%
Fc1ccc(CSc2nc3ccccc3[nH]2)c2ccccc12 | 2.5% | -0.3% | 12.6µM* | -2.5%
COc1ccccc1N1CCN(C(=O)C(F)F)CC1 | 0.8% | 5.0% | -5.2% | 1.2%
C=C(C)CSC1=C(C#N)C(c2ccccc2Cl)CC(=O)N1 (stereo unspecified) | 12.6µM* | 4.3% | 0.1% | -10.7%
C[C@@H]1C(SC2Cn3cnc[n+]3C2)=C(C(=O)[O-])N2C(=O)[C@H]([C@@H](C)O)[C@@H]12 (stereo partly specified) | 1.8% | . | . | .
CCN1C=CC(=C2C(=O)c3ccccc3C2=O)C=C1 | ? | 12.6µM* | ? | -13.5%
Cc1cc(C)nc(NN=C2CCCC2)n1 | 1.8% | -2.7% | 4.6% | ?
CC(C)(C)c1cc[n+](/C(C(=S)NC2CC2)=C(/[O-])c2ccc(Cl)s2)cc1 | -2.5% | 8.4% | -3.7% | 6.29µM*
SMILES | Tb PYK inh | LmPK inhibitor | RE007 growth inh | FBPA Giardia inh
O=C1NC2CCCCN2C12CCN(CCCN1c3ccccc3CCc3ccc(Cl)cc31)CC2 (stereo unspecified) | 1.4% | . | . | .
CCOC(=O)c1cnc2ccc(C)cc2c1NCCc1ccc(OC)c(OC)c1 | -3.5% | . | . | .
CCCc1ccc(-c2ccc(F)c(N)c2)nc1 | -1.8% | 15.8µM* | -17.8% | -1.6%
COc1cccc(NC(=O)NNS(=O)(=O)c2ccc(OC)cc2OC)c1 | -5.5% | 4.8% | -5.7% | 3.9%
COc1cccc(/C=N/Nc2ncnc(Cl)c2N)c1O | -7.5% | -1.6% | 13.3% | ?
Cc1ccc(S(=O)(=O)N(CC(=O)Nc2cccnc2)c2cc(Cl)ccc2C)cc1 | 1.0% | . | . | .
CCCCn1c(-c2csc3ccccc23)n[nH]c1=S | 15.8µM* | 14.1µM* | 4.6% | 9.7%
CCn1c([N+](=O)[O-])nc2c1c(=O)[nH]c(=O)n2C | 2.0% | -8.7% | 2.6% | 12.6µM*
